Laboratory results: PubChem BioAssay (NCI)
About 83,000 compounds went through this panel and 20% of them were active in at least one assay; those are over-represented in the sample as a whole.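 Note: values are percent growth. 100 is the growth of untreated cells, values between 100 and 0 indicate rising inhibition; between -100 and 0 indicates cell death.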 A number with no mark means an inactive call. Active and inactive are the calls of the source. Rule for the calls: active = growth percent below 10; inactive = the rest.

How the values were obtained:
Assay in all cases: NCI-60 one-dose screen, 48 h (100 = growth as untreated, 0 = no growth, -100 = all killed)
Conditions in all cases: 10 µM
SK-MEL-2 melanoma = system: SK-MEL-2 melanoma
EKVX NSCLC = system: EKVX NSCLC
UO-31 renal = system: UO-31 renal
TK-10 renal = system: TK-10 renal
ACHN renal = system: ACHN renal
CAKI-1 renal = system: CAKI-1 renal
A498 renal = system: A498 renal
CCRF-CEM leukemia = system: CCRF-CEM leukemia
MOLT-4 leukemia = system: MOLT-4 leukemia
SR leukemia = system: SR leukemia
RPMI-8226 leukemia = system: RPMI-8226 leukemia
OVCAR-8 ovarian = system: OVCAR-8 ovarian
OVCAR-5 ovarian = system: OVCAR-5 ovarian
OVCAR-4 ovarian = system: OVCAR-4 ovarian
SK-OV-3 ovarian = system: SK-OV-3 ovarian
IGROV1 ovarian = system: IGROV1 ovarian
OVCAR-3 ovarian = system: OVCAR-3 ovarian
HS 578T breast = system: HS 578T breast
NCI/ADR-RES ovarian = system: NCI/ADR-RES ovarian
SN12C renal = system: SN12C renal

Row | Structure (SMILES) | growth (SK-MEL-2 melanoma) | growth (EKVX NSCLC) | growth (UO-31 renal) | growth (TK-10 renal) | growth (ACHN renal) | growth (CAKI-1 renal) | growth (A498 renal) | growth (CCRF-CEM leukemia) | growth (MOLT-4 leukemia) | growth (SR leukemia) | growth (RPMI-8226 leukemia) | growth (OVCAR-8 ovarian) | growth (OVCAR-5 ovarian) | growth (OVCAR-4 ovarian) | growth (SK-OV-3 ovarian) | growth (IGROV1 ovarian) | growth (OVCAR-3 ovarian) | growth (HS 578T breast) | growth (NCI/ADR-RES ovarian) | growth (SN12C renal) [%]
1 | COC(=O)[C@]12CC[C@@H](C)[C@H](C)[C@@H]1C1=CC[C@@H]3[C@@]4(C)C/C(=N\O)[C@H](O)[C@@]5(C)COC(=C45)C[C@@]3(C)[C@]1(C)CC2 | -91.3% (active) | -68.6% (active) | -85.6% (active) | -91.2% (active) | -80.9% (active) | -80.7% (active) | -88.8% (active) | -49% (active) | -62.9% (active) | -39.2% (active) | -41% (active) | -78.3% (active) | -75.4% (active) | -79.1% (active) | -91.9% (active) | -58.4% (active) | -98.1% (active) | -33.6% (active) | -62.5% (active) | 
2 | CCc1cc2n(n1)-c1ncc(C(=O)OC)cc1Oc1ccccc1-2 | 106% | 98.5% | 88.8% | 96.1% | 108% | 94% | 101% | 95.2% | 95% | 93.9% | 93.3% | 97.8% | 105% | 100% | 102% | 97% | 106% | 97% | 103% | 
3 | CCCCCN(CCCCC)C(C)C(O)c1ccc2cc(Cl)c3ccccc3c2c1 (stereo not drawn) | 87% | 102% |  | 94.8% | 102% | 87.4% | 83.1% | 92.2% | 98.6% | 84.7% | 84.1% | 99.9% |  | 105% | 88.8% | 98.3% | 97.4% | 89.4% | 98.9% | 89.6
4 | C/C(=N\NC(=O)c1sc(=S)n(C)c1N)c1cc2ccccc2o1 | 74.4% | 64.8% |  | 56.6% | 59.7% | 50% | 33.3% | 51.2% | 35.7% |  | 42.5% | 69.6% | 74.1% | 61% | 133% | 37.5% | 65% |  | 49.1% | 72.2
5 | COc1ccc2oc(=O)cc(C(c3ccc[nH]3)c3ccc[nH]3)c2c1 | 5.1% (active) | 32.7% | 16.9% | 26.4% | 17.3% | 15.2% | -8.63% (active) | 11.3% | 6.26% (active) | 1.93% (active) | -3.8% (active) | -4.93% (active) | 34.8% | 38.8% | 7.19% (active) | 25.5% | -8.55% (active) | 18.8% | 7.99% (active) | 
6 | O=C(N/N=C\c1cc(Cl)ccc1O)c1ccncc1 | 96.9% | 83.2% | 41.6% | 66.3% | 27.7% | 49.2% | 104% | 11.3% | 15.9% | 26.8% | 52.7% | 44.5% | 83.9% | 31.4% | 59.4% | 33% | 19.1% | 125% | 26.8% | 
7 | N#CN1CC[C@H](C(=O)Nc2ncc(-c3ccccc3)s2)C1 | -43.8% (active) | -0.13% (active) | 7.47% (active) | -30.9% (active) | 4.65% (active) | 9.65% (active) | -47% (active) | 9.27% (active) | -19.7% (active) | 0.907% (active) | 3.84% (active) | 2.85% (active) | 1.27% (active) | -6.05% (active) | 5.15% (active) | 11% | -32.5% (active) | -7.39% (active) | 4.61% (active) | 
8 | CNC(=O)c1cc(Oc2ccc(NC(=O)Nc3ccc(Cl)c(OC4CCCCC4)c3)c(F)c2)ccn1 | 55.3% | 27.7% | 43.1% | 51.9% | 29.8% | 41.9% | 57.5% | 35.4% | 24.1% | 42.2% | 19.9% | 40.7% | 88.8% | 28.6% | 72.8% | 62.9% | 33.8% |  | 47.6% | 
9 | O=C(CSc1nnc(-c2ccc(Cl)cc2)o1)c1ccccc1 | 104% | 102% | 98.1% | 97.5% | 101% | 99.3% | 106% | 94.3% | 104% | 94% | 96.4% | 96.2% | 97.7% | 112% | 102% |  | 102% | 101% | 94.9% | 
10 | CCCCn1c(=O)[nH]c2c(c1=O)C(c1ccc(Cl)cc1)c1c([nH]c(=O)n(CCCC)c1=O)N2 | 108% | 99.9% | 94.9% | 91.3% | 105% | 95.6% | 103% | 108% | 104% | 106% | 104% | 99.5% | 99.5% | 102% |  | 102% | 115% | 106% | 98.6% | 
11 | CC(=O)c1ccc(NCn2nc(-c3ccc(Cl)cc3)oc2=S)cc1 | 99.3% | 103% | 95.8% | 95.9% | 96.1% | 97% | 106% | 103% | 81.8% | 85.1% | 105% | 105% | 85.2% | 113% | 94.4% |  | 108% | 96.2% | 101% | 
12 | CNC(=O)c1cc(Oc2ccc(NC(=O)Nc3ccc(Cl)c(C(C)(C)C)c3)c(F)c2)ccn1 | 44.2% | 29.9% | 41.6% | 54.8% | 31.5% | 54.4% | 53.4% | 40.6% | 36.6% | 43.4% | 34.2% | 44.9% | 82.6% | 33.1% | 66.6% |  | 40.5% | 64% | 40.2% | 
13 | C[C@@H]1C(=O)N(C[C@H](Cc2ccccc2)NC(=O)OCc2ccccc2)[C@]1(Cc1ccccc1)C(=O)OCc1ccccc1 | 42.9% | 34% | 16.4% | 29.1% | 32.2% | 32.2% | 37.7% | 52.6% | -0.259% (active) | 35.2% | 30.1% | 40.7% | 65.8% | 22.1% | 54.8% | 69.5% | 61.3% | 78.8% | 27% | 
14 | NC1CCC(Nc2nc(NCc3cc(Cl)ccc3O)c3ncn(C4CCCC4)c3n2)CC1 (stereo not drawn) | -73.7% (active) | -18.7% (active) | 1.65% (active) | -3.98% (active) | -5.98% (active) | 9.61% (active) | -67.1% (active) | -0.96% (active) | -15.5% (active) | -15.9% (active) | -25.1% (active) | 8.24% (active) | 17.3% | -6.96% (active) | 2.6% (active) | 1.62% (active) | -20.2% (active) | -1.92% (active) | 26.3% | 
